This is part of a sample that, as a whole, favours compounds with a hit. Of some 83,000 tested, about 20% had one in any assay.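 Cell lines were cultured in 96-well plates, exposed to a single compound concentration, and assessed for percent growth 48 hours later.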 Activity calls are given as the source filed them. Rule for the calls: active = growth percent below 10; inactive = the rest.
What was measured:
Assay in all cases: NCI-60 one-dose screen, 48 h (100 = growth as untreated, 0 = no growth, -100 = all killed)
[1] = tested on: DU-145 prostate; conditions: 10 µM unless noted
[2] = tested on: K-562 leukemia; conditions: 10 µM unless noted
[3] = tested on: MALME-3M melanoma; conditions: 10 µM unless noted
[4] = tested on: MDA-MB-231 breast; conditions: 10 µM unless noted
[5] = tested on: RXF 393 renal; conditions: 10 µM unless noted
[6] = tested on: SF-268 CNS; conditions: 10 µM unless noted
[7] = tested on: SF-295 CNS; conditions: 10 µM unless noted
[8] = tested on: SF-539 CNS; conditions: 10 µM unless noted
[9] = tested on: UACC-257 melanoma; conditions: 10 µM unless noted
[10] = tested on: M14 melanoma; conditions: 10 µM unless noted
[11] = tested on: HCT-15 colon; conditions: 10 µM unless noted
[12] = tested on: HT29 colon; conditions: 10 µM unless noted
[13] = tested on: SNB-75 CNS; conditions: 10 µM unless noted
[14] = tested on: SNB-19 CNS; conditions: 10 µM unless noted
[15] = tested on: PC-3 prostate; conditions: 10 µM unless noted
[16] = tested on: SK-MEL-5 melanoma; conditions: 10 µM unless noted
[17] = tested on: UACC-62 melanoma; conditions: 10 µM unless noted
[18] = tested on: LOX IMVI melanoma; conditions: 10 µM
[19] = tested on: SK-MEL-28 melanoma; conditions: 10 µM unless noted
[20] = tested on: U251 CNS; conditions: 10 µM unless noted

Measured: growth

Cc1c(O)ccc(SC#N)c1C
inactive: [1] 115% | [2] 104% | [3] 129% | [4] 84.9% | [5] 112% | [6] 87.1% | [7] 129% | [8] 94.2% | [9] 107% | [10] 97.4% | [11] 96.9% | [12] 112% | [13] 95.3% | [14] 96.5% | [15] 86.1% | [16] 106% | [17] 94.6% | [18] 101% | [19] 99.5%

CCCCCCCCCCCC(=O)OC(C)C(=O)NCCCC (stereo not drawn)
inactive: [1] 105% | [2] 94.1% | [3] 96.4% | [4] 113% | [5] 107% | [6] 101% | [7] 102% | [8] 108% | [9] 96.4% | [10] 105% | [11] 106% | [12] 101% | [13] 105% | [14] 106% | [15] 95.8% | [16] 102% | [17] 103% | [18] 93.6% | [19] 121%

OC(c1cc2ccc(C(F)(F)F)cc2c2cc(C(F)(F)F)ccc12)C1CCCCN1 (stereo not drawn)
active: [1] -99.3% | [2] -95% | [3] -72.6% | [4] -79.1% | [5] -79.6% | [6] -81.7% | [7] -96% | [8] -88.1% | [9] -86.4% | [10] -85.2% | [11] -90.4% | [12] -100% | [13] -94.4% | [15] -95.2% | [16] -95.4% | [17] -96.5% | [18] -100% | [19] -99.3%

C=C(C(N)=O)C(N)C(=O)O (stereo not drawn)
inactive: [1] 99.9% | [2] 100% | [3] 98% | [4] 108% | [5] 111% | [6] 106% | [7] 112% | [8] 110% | [9] 112% | [10] 90.7% | [11] 109% | [12] 100% | [13] 108% | [15] 103% | [16] 103% | [17] 114% | [19] 106%

O=[N+]([O-])c1ccc(C(Br)c2ccc([N+](=O)[O-])cc2)cc1
active: [18] -40.1%
inactive: [1] 111% | [2] 25.4% | [3] 101% | [4] 93.8% | [5] 117% | [6] 84.8% | [7] 80.6% | [8] 110% | [9] 98.1% | [10] 22.6% | [11] 57.8% | [12] 72.7% | [14] 106% | [20] 88.6% | [15] 61.8% | [16] 68.1% | [17] 79.5% | [19] 105%

CN(C)c1ccc(/C=C/c2sc3ccc4ccccc4c3[n+]2C)cc1
active: [1] -40% | [2] 0.148% | [3] -48.8% | [4] -61.5% | [5] -95.1% | [6] -65.1% | [7] -35.4% | [8] -54.6% | [9] -48.7% | [10] -76.5% | [11] 0.902% | [12] -100% | [13] -95.6% | [14] -32.5% | [15] -38% | [16] -100% | [17] -75% | [18] -35.3% | [19] -56.6%

COc1c(C)c2c(c(O)c1C/C=C(\C)CCC(=O)O)C(=O)OC2
inactive: [1] 50.8% | [2] 20.2% | [3] 38.8% | [4] 57% | [5] 50.7% | [6] 34.8% | [7] 16.8% | [8] 40.7% | [9] 13.2% | [10] 20.4% | [11] 20.7% | [12] 13.3% | [13] 48.1% | [15] 40.3% | [16] 23.6% | [17] 41.7% | [18] 12.1% | [19] 31.3%

O=C1C=CC(=O)N1C1CCCCCCCCCCC1
inactive: [1] 88.1% | [3] 72.9% | [4] 99.8% | [5] 64% | [6] 100% | [7] 90.8% | [8] 98.5% | [9] 66.6% | [10] 80.8% | [11] 88.6% | [12] 45.2% | [13] 79.4% | [14] 97.1% | [15] 86.9% | [16] 92.9% | [17] 88.8% | [19] 91%
active: [2] -2.11%

CN(C)CCN(C)CC(C)(C)C(=O)/C=C/c1ccc(Cl)c(Cl)c1
active: [1] -99.2% [100 µM] | [2] -21.1% [100 µM] | [3] -95.5% [100 µM] | [4] -98% [100 µM] | [5] -95.1% [100 µM] | [6] -54.8% [100 µM] | [7] -97.9% [100 µM] | [8] -99.3% [100 µM] | [9] -90.4% [100 µM] | [10] -92% [100 µM] | [11] -86.4% [100 µM] | [12] -77.5% [100 µM] | [13] -99.3% [100 µM] | [20] -95.1% [100 µM] | [15] -87.2% [100 µM] | [16] -99.3% [100 µM] | [17] -95.6% [100 µM] | [19] -98.6% [100 µM]

Cc1ccc2cccc(OC(=O)Nc3cccc(C(F)(F)F)c3)c2n1
active: [7] 6.24%
inactive: [1] 71.1% | [2] 33.5% | [3] 82% | [4] 86.6% | [5] 95.6% | [6] 95% | [8] 96.4% | [9] 87.3% | [10] 85.5% | [11] 50.9% | [12] 56.2% | [13] 87.5% | [14] 72.1% | [16] 86.4% | [17] 60.8% | [19] 84.6%

CCCOS(=O)(=O)c1ccccc1
inactive: [1] 118% | [2] 128% | [3] 111% | [4] 107% | [5] 112% | [6] 106% | [7] 113% | [8] 102% | [9] 111% | [10] 115% | [11] 102% | [12] 110% | [14] 103% | [20] 106% | [15] 92.1% | [16] 112% | [17] 102% | [18] 103% | [19] 122%

O=[N+]([O-])c1ccc2c(c1)Cc1ccccc1-2
inactive: [1] 97.7% | [2] 94.5% | [3] 95.7% | [4] 102% | [5] 109% | [6] 95.9% | [7] 100% | [8] 100% | [9] 97.2% | [10] 106% | [11] 91% | [13] 88.9% | [14] 94.9% | [20] 90.9% | [15] 96.7% | [16] 97.7% | [17] 91.6% | [18] 100% | [19] 110%

CCNc1nnnn1CC
inactive: [1] 109% | [2] 109% | [3] 116% | [4] 103% | [5] 106% | [6] 106% | [7] 103% | [8] 103% | [9] 116% | [10] 104% | [11] 99.7% | [12] 109% | [13] 90.4% | [20] 106% | [15] 97.3% | [16] 101% | [17] 106% | [18] 98.7% | [19] 113%

O=C1C(=O)c2cc([N+](=O)[O-])ccc2-c2ccccc21
active: [1] -99.2% | [2] -9.39% | [3] -82.7% | [4] -50.6% | [5] -97.2% | [6] -84.4% | [7] -82.2% | [8] -93% | [9] -94.5% | [10] -90.2% | [11] -53.7% | [12] -79.4% | [13] -98.2% | [14] -93.8% | [16] -99.6% | [17] -94.2% | [18] -88.4% | [19] -97%

Oc1ccc(Nc2ccc3ccccc3c2)cc1
inactive: [1] 51.2% | [2] 26.5% | [3] 92.9% | [4] 36% | [5] 78.3% | [6] 50.4% | [7] 67.7% | [8] 36.6% | [9] 73.7% | [10] 53.3% | [11] 54.7% | [12] 95.8% | [13] 63.2% | [14] 75.5% | [15] 39.2% | [16] 44.7% | [17] 18% | [18] 40.9% | [19] 90.3%

CC(O)C(O)C(O)C(O)C(O)C(=O)NNc1ccccc1 (stereo not drawn)
inactive: [1] 96.4% | [2] 67.7% | [3] 105% | [4] 81.1% | [5] 119% | [6] 87.4% | [7] 86.4% | [8] 92.7% | [9] 100% | [10] 85% | [11] 78.6% | [12] 104% | [13] 82.6% | [14] 97.1% | [15] 86.3% | [16] 107% | [17] 30.5% | [18] 48.1% | [19] 103%

CSc1nc(C)c(C(=O)CCN2CCN(c3ccccn3)CC2)s1
inactive: [1] 102% | [2] 93.6% | [3] 102% | [4] 101% | [5] 100% | [6] 102% | [7] 102% | [8] 99% | [9] 99.7% | [10] 99.9% | [11] 97.3% | [12] 102% | [13] 103% | [14] 96.1% | [15] 94.3% | [16] 101% | [17] 98.7% | [19] 106%

Reference: PubChem BioAssay (NCI)
